Laboratory results taken from PubChem BioAssay.
Activity calls are given as the source filed them. Unless noted, no rule for the calls is given here.

Columns and labels:
[1] = compounds binding Alexa647 anti-His antibody – biochemical, small-molecule microarray, 635 nm fluorescence, artefact control for SMM control protein annotation, primary screen (AID 1128); details: higher = more signal;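 also: score merges feature fluorescence with signal-to-noise for each printed compound spot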
[2] = system: Human papillomavirus type 1a E7 protein (residues 1-88); assay: HPV1a E7 small-molecule binders, primary screen, biochemical, small-molecule microarray, residues 1-88, 635 nm (AID 1129); details: small-molecule microarray binding, fluorescence 635 nm; higher = more signal
[3] = molecular target: Focal adhesion kinase 1 (Homo sapiens) (UniProt Q05397); assay: PTK2 protein binding on printed compound slides – biochemical, small-molecule microarray, 635/667 nm fluorescence, BSA, DTT, primary screen (AID 1130); details: 635 nm fluorescence, higher = more signal;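 also: composite of spot emission at 667 nm and signal to noise over triplicate slides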
Focal adhesion kinase 1 (Homo sapiens), sequence (Q05397 whole entry, looked up): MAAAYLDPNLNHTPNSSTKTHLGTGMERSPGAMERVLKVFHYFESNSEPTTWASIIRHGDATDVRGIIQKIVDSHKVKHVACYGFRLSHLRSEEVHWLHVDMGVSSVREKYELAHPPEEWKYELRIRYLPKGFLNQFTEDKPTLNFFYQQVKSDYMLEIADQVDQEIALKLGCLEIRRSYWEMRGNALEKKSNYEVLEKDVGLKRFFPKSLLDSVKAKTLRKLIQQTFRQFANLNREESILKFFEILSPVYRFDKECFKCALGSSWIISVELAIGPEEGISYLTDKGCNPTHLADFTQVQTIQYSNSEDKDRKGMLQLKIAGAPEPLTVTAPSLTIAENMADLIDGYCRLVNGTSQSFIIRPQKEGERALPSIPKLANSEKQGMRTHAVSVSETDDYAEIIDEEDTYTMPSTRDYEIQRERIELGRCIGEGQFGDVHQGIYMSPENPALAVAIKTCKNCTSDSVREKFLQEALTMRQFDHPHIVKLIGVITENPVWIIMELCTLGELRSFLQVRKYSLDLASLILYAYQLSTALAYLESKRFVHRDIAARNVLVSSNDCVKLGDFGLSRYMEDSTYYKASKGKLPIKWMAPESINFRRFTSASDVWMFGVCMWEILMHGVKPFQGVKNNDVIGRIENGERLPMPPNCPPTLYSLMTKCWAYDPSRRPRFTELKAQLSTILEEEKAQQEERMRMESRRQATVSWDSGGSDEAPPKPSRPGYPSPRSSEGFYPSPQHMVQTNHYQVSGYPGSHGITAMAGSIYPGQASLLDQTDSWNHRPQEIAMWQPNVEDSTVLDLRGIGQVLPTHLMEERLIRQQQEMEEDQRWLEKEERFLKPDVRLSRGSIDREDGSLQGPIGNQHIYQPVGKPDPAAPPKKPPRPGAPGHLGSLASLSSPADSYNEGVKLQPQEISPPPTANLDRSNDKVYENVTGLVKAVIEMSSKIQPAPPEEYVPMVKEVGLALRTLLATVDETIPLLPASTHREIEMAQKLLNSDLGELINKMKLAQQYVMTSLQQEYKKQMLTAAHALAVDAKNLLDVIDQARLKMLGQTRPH

[4] = system: Fibrinogen (Alexa647-labelled); assay: Alexa647-fibrinogen binding to printed small molecules – biochemical, small-molecule microarray, 635/667 nm fluorescence, artefact control for SMM control-protein annotation, profiling panel (AID 1131); details: fibrinogen-A647 binding fluorescence, higher = more signal;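 also: z-score merges 667 nm fluorescence with per-spot signal-to-noise over triplicate slides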
[5] = molecular target: Follistatin (Homo sapiens) (UniProt P19883); assay: FST protein binding to printed compounds – biochemical, small-molecule microarray, 635/667 nm fluorescence, primary screen (AID 1132); details: 635 nm fluorescence, higher = more signal
Follistatin (Homo sapiens), sequence (P19883 whole entry, looked up): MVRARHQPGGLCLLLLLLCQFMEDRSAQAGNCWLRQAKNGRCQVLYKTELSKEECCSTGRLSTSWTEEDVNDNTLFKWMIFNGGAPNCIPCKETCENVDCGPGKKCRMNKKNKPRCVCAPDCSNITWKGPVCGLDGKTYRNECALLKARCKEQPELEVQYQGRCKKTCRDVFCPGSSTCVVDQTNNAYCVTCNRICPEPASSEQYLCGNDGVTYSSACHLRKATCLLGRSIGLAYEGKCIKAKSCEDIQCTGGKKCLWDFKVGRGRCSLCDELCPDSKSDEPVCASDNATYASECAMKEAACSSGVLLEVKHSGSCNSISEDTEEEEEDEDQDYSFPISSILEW

[6] = molecular target: Fibroblast growth factor 2 (Homo sapiens) (UniProt P09038); assay: basic fibroblast growth factor binding to printed compounds – biochemical, small-molecule microarray, 635/667 nm fluorescence, primary screen (AID 1133); details: FGF2, fluorescence 635/667, higher = more signal
Fibroblast growth factor 2 (Homo sapiens), sequence (P09038 whole entry, looked up): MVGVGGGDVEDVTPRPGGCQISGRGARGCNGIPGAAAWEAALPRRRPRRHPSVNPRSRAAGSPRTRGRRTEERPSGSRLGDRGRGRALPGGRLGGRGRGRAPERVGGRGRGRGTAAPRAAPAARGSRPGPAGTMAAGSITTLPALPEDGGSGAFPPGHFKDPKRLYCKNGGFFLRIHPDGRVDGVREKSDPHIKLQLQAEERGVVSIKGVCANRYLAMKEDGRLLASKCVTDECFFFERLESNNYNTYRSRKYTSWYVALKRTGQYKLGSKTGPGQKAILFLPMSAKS

[7] = JC-1 mitochondrial potential readout, lung cancer cells – cell-based, A549, JC-1 fluorescence, basal, 24 h, 100 nL, profiling panel (AID 1138); details: higher = more signal;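 also: A549 lung adenocarcinoma cells under basal conditions with no added stimulus; test concentration not given here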
Lefty1 = Lefty1 protein binding to printed compounds – biochemical, small-molecule microarray, 635/667 nm fluorescence, primary screen (AID 1139); details: fluorescence 635/667, higher = more signal
[8] = system: wheat germ agglutinin (Triticum aestivum), Alexa647-labelled; assay: Alexa647-WGA lectin binding to printed small molecules – biochemical, small-molecule microarray, 635/667 nm fluorescence, artefact control for SMM control-protein annotation, profiling panel (AID 1140); details: WGA-A647 binding, 635 nm fluorescence, higher = more signal;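 also: score merges 667 nm feature emission with signal to noise over triplicate slides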
[9] = molecular target: Luciferin 4-monooxygenase (Photinus pyralis) (UniProt P08659); assay: inhibition of purified Photinus pyralis luciferase – biochemical, luminescence, purified enzyme, 2006 set, primary screen (AID 1141); details: purified firefly luciferase, SteadyGlo luminescence, 30 min; higher = more signal, called active from +8 up or from −8 down;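 also: cell-free assay with purified firefly luciferase at 100 ng per well in PBS; test concentration not given here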
Luciferin 4-monooxygenase (Photinus pyralis), sequence (P08659 whole entry, looked up): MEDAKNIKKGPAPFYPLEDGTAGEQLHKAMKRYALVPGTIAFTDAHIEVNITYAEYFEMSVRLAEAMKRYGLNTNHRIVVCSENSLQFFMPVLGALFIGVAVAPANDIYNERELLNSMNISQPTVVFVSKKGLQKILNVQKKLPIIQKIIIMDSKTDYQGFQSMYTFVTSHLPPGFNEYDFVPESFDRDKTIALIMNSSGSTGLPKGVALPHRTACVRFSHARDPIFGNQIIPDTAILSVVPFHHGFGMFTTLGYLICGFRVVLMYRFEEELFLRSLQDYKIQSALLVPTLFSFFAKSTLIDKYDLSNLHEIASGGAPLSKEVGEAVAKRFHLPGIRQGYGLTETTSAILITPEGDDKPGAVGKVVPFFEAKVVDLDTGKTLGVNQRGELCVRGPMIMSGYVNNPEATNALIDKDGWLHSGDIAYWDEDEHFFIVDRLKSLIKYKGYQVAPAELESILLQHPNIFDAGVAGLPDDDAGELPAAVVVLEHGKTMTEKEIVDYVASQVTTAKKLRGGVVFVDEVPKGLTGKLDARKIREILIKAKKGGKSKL

[10] = system: Wnt5a (protein binding on small-molecule microarray); assay: small molecules binding Wnt5a protein – biophysical, small-molecule microarray, 635/667 nm fluorescence, primary screen (AID 1142); details: 635 nm fluorescence, higher = more signal;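 also: fluorescence read at 667 nm with signal to noise per printed feature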
[11] = ATP-based viability of Huh7 replicon cells – cell-based, CellTiter-Glo luminescence, basal, 48 h, cytotoxicity control for HCV replication inhibitor project, primary screen (AID 1143); details: higher = more signal, called active from +8 up or from −8 down;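 also: Huh7 hepatoma cells carrying a hepatitis C replication reporter with no stimulus; test concentration not given here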
[12] = Pseudomonas biofilm growth suppression – PAO1 strain, BacTiter-Glo luminescence, LB-PBS, primary screen (AID 1144); details: P. aeruginosa PAO1 biofilm, 12 h, higher = more signal
[13] = basal CRE-LacZ reporter activity in PC12 – cell-based, unstimulated, primary screen (AID 1145); details: no forskolin, luminescence, 4.5 h, higher = more signal, called active from +8 up or from −8 down
[14] = forskolin-driven CRE-LacZ activity in PC12 – cell-based, CRE-LacZ reporter, forskolin-stimulated, primary screen (AID 1146); details: luminescence, 4.5 h, higher = more signal, called active from +8 up or from −8 down;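 also: PC12 cells with 6xCRE LacZ reporter stimulated by forskolin 10 µM; beta-galactosidase reporter signal reflecting CREB driven transcription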
[15] = molecular target: Streptavidin (Streptomyces avidinii) (UniProt P22629); assay: compounds binding control protein streptavidin – biophysical, small-molecule microarray, 635/667 nm fluorescence, artefact control for SMM compound annotation, primary screen (AID 1147); details: higher = more signal;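 also: signal reflects streptavidin binding to arrayed compounds as a control protein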
Streptavidin (Streptomyces avidinii), sequence (P22629 whole entry, looked up): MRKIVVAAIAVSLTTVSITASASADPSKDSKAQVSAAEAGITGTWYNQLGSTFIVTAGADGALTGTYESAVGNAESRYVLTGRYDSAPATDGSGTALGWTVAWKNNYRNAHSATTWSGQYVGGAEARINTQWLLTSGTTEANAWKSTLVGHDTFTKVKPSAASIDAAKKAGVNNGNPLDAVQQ

[16] = probe aInhba binding on compound microarray – biochemical, small-molecule microarray, 635/667 nm fluorescence, primary screen (AID 1148); details: higher = more signal;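 also: score merges 667nm spot fluorescence with signal-to-noise for antibody binding to printed compounds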
Torsin-1A (Homo sapiens) [17] = molecular target: Torsin-1A (Homo sapiens) (UniProt O14656); assay: TOR1A wild-type binding on microarray – cell lysate, small-molecule microarray, lysate, 635/667 nm, primary screen (AID 1149); details: COS7 hTOR1A-WT lysate, 635 nm fluorescence, higher = more signal
Torsin-1A (Homo sapiens), sequence (O14656 whole entry, looked up): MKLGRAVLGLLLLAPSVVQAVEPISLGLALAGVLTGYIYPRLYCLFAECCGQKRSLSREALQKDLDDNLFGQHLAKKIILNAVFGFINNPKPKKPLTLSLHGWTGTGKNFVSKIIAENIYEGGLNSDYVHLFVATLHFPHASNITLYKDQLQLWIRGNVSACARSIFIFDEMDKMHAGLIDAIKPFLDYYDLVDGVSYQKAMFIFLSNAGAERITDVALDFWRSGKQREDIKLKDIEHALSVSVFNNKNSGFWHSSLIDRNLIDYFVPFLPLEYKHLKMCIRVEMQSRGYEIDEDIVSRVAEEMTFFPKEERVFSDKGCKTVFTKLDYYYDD

Torsin-1A (Homo sapiens) [18] = molecular target: Torsin-1A (Homo sapiens) (UniProt O14656); assay: torsin A mutant lysate binding on microarrays – cell lysate, small-molecule microarray, COS7 lysate, 635/667 nm fluorescence, primary screen (AID 1150); details: COS7 hTOR1A mutant lysate, 635 nm fluorescence, higher = more signal;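 also: score pools 667 nm emission and signal to noise measuring lysate protein binding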
[19] = system: Sonic hedgehog protein (Shh); assay: Sonic hedgehog microarray binding compounds – biochemical, small-molecule microarray, 635/667 nm fluorescence, primary screen (AID 1151); details: 635 nm fluorescence, higher = more signal;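 also: Shh protein binding to compounds spotted on small-molecule microarray slides; score combines spot fluorescence intensity with signal-to-noise across triplicate slides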

| Structure (SMILES) | composite z-score [1] | composite z-score [2] | composite z-score [3] | composite z-score [4] | composite z-score [5] | composite z-score [6] | z-score [7] | composite z-score (Lefty1) | composite z-score [8] | z-score [9] | composite z-score [10] | z-score [11] | z-score [12] | z-score [13] | z-score [14] | composite z-score [15] | composite z-score [16] | composite z-score (Torsin-1A (Homo sapiens) [17]) | composite z-score (Torsin-1A (Homo sapiens) [18]) | composite z-score [19] |
| --- | --- | --- | --- | --- | --- | --- | --- | --- | --- | --- | --- | --- | --- | --- | --- | --- | --- | --- | --- | --- |
| COC(=O)[C@@]1(Cc2ccccc2)[C@H]2c3cc(C(=O)N4CCCC4)n(CC4CC4)c3C[C@H]2CN1C(=O)c1ccccc1 | 1.13 | 1.2 | 0.885 | 0.643 | 0.76 | -0.031 | -0.641 | 0.206 | 0.847 | 1.42 (inactive) | 0.918 | -3.64 (inactive) | 0.798 (inactive) | 0.587 (inactive) | 0.847 (inactive) | 0.907 | 1.06 | 0.256 | 0.0577 | -0.151 |
| COc1ccc(CCN2C(=O)[C@@]3(Cc4ccccc42)c2ccccc2C(=O)N(Cc2ccccc2C(F)(F)F)[C@H]3c2ccc(CO)cc2)cc1 | 0.752 | -0.175 | -0.324 | 0.732 | 1.12 | 0.83 | -0.963 | 0.541 | 0.461 | 0.642 (inactive) | 0.268 | -4.12 (inactive) | -1.41 (inactive) | -0.554 (inactive) | -0.361 (inactive) | -0.228 | -0.208 | 0.208 | 0.087 | 1.9 |
| CN(C)CCCCCCNC(=O)[C@@H]1C[C@@H]2C(=O)N[C@@H](CCCCN)C(=O)N2[C@@H]1c1cccc(OCCO)c1 | 3.24 | 1.31 | 2.31 | 1.01 | 1.45 | 1.59 | 1.08 | 1.66 | 1.62 | -1.61 (inactive) | 1.97 | -0.598 (inactive) | -1.19 (inactive) | -0.268 (inactive) | -0.199 (inactive) | 3.03 | 1.57 | 3.29 | 3.11 | 1.92 |
| C=C(CCCC)C(=O)CC[C@H](OC(=O)c1cccnc1)c1ccccc1OCCO | 0.984 | -0.513 | 0.0467 | -0.633 | 0.537 | 1.32 | 1.08 | 0.785 | 0.14 | -0.288 (inactive) | 0.218 | -2.15 (inactive) | -0.0162 (inactive) | 2.21 (inactive) | 1.94 (inactive) | -0.423 | -0.128 | 1.07 | 0.218 | 0.552 |
| O=C1NC(=O)C2C1C=CC(C(O)c1ccccc1)N2Nc1ccc(Cl)cc1Cl (stereo not given) | 1.62 | 1.16 | 0.433 | 0.985 | 1.28 | 0.394 | -0.0329 | 1.4 | 0.763 | -1.44 (inactive) | 0.656 | -2.84 (inactive) | -1.4 (inactive) | 0.429 (inactive) | -0.12 (inactive) | 2.01 | 0.225 | 1.01 | 1.4 | 1.68 |
| CN(C)CCCC[C@@H]1NC(=O)[C@H]2C[C@@H](C(=O)NCCCCCNC(=O)CS)[C@@H](c3cccc(OCCO)c3)N2C1=O | 1.32 | 0.866 | 0.688 | 0.44 | 1.41 | 1.69 | 0.446 | 1 | -0.0708 | -0.804 (inactive) | 0.12 | 0.358 (inactive) | -0.358 (inactive) | -0.114 (inactive) | 0.547 (inactive) | 0.182 | -0.128 | 0.537 | 0.749 | 1.72 |
| O=C1OCCC=C[C@H]2OC34C=CCN(CCN5CCOCC5)C(=O)[C@H]3N(CCCCCCO)C(=O)[C@@H]4C12 (stereo not given in full) | 0.626 | -0.525 | 0.604 | -1 | -0.061 | -0.486 | 0.884 | 0.0839 | -0.255 | -0.892 (inactive) | -0.0312 | 0.18 (inactive) | -0.134 (inactive) | 1.55 (inactive) | 0.0231 (inactive) | -0.393 | -0.179 | 0.811 | -0.839 | 0.65 |
| CC(C)N1C(=O)[C@@]2(Cc3ccccc31)c1ccccc1C(=O)N(C1CCCCC1)[C@H]2c1ccc(CO)cc1 | -0.192 | 0.37 | -0.0723 | 0.193 | 1.33 | 0.254 | -0.958 | 0.958 | -0.01 | 1.11 (inactive) | 0.0034 | -0.8 (inactive) | -0.868 (inactive) | -0.141 (inactive) | 0.815 (inactive) | -0.169 | -0.0987 | -0.245 | 0.333 | 1.99 |
| O=C1O[C@@H](c2ccccc2)[C@@H](c2ccccc2)N2[C@@H](c3ccccc3OCCO)[C@]3(C(=O)Nc4ccc(C#CC5=CCCCC5)cc43)[C@@H](C(=O)Nc3nc4ccccc4s3)[C@H]12 | 0.353 | 1.17 | 0.0358 | 0.843 | 1.12 | 0.885 | -2.22 | 0.781 | 0.622 | -0.959 (inactive) | 0.799 | -4.3 (inactive) | -1.15 (inactive) | -0.191 (inactive) | 0.447 (inactive) | 1.1 | 0.0516 | -0.271 | 0.335 | 0.988 |
| COc1ccc([C@H]2OC[C@@H]3CC4(CC=CC4)C(=O)N32)cc1 | -0.648 | 0.828 | 0.282 | -0.163 | 1.4 | 0.848 | -0.661 | 1.35 | -0.284 | -0.573 (inactive) | 0.0071 | 0.377 (inactive) | 0.25 (inactive) | 0.236 (inactive) | 0.249 (inactive) | 0.193 | -0.159 | -0.477 | -0.436 | 1.92 |
